Reference: the supplement of paper PMC9334596
“And” between values parts separate entries of the source, which are not always exact repeats. Equal values may be shown once. The full ranking holds about 5,300 compounds; the median of “PER2::LUC luminescence relative to vehicle control” is about 0.96, and the highest 2% start at about 1.3. For the sample, the highest values were picked, then their nearest neighbours and some compounds at random.

System: mPer2Luc MEF
Test: PER2::LUC luminescence relative to vehicle control (fold of vehicle); higher = higher PER2::LUC reporter signal
Details: 10 µM
Procedure, shortened: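 The value is PER2::LUC luminescence expressed as fold of vehicle control. Mouse embryonic fibroblasts carrying the mPer2Luc reporter were seeded at ~3000 cells per well in 384-well plates and grown in DMEM with 10% FBS at 37 °C and 5% CO2. Compounds from commercial libraries were added at 10 μM 48 h after seeding, and luminescence was read with the ONE-Glo luciferase assay system 24 h and 30 h after treatment, followed by an alamarBlue viability assay.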

## CCCCN(CCCC)C(=O)CN1C[C@H](c2ccc3c(c2)OCO3)[C@@H](C(=O)O)[C@@H]1c1ccc(OC)cc1
Time after treatment 24 h
  PER2::LUC luminescence: 2.23
Time after treatment 30 h
  PER2::LUC luminescence: 2.08

## CC(C)Cc1ccc([C@@H](C)C(=O)O)cc1
Time after treatment 24 h
  PER2::LUC luminescence: 0.974
Time after treatment 30 h
  PER2::LUC luminescence: 0.981

## COc1cc(CC(=O)O)ccc1O
Time after treatment 24 h
  PER2::LUC luminescence: 0.99
Time after treatment 30 h
  PER2::LUC luminescence: 0.874

## CCCCC(CC)COC(=O)C=Cc1ccc(OC)cc1 (stereo unspecified)
Time after treatment 24 h
  PER2::LUC luminescence: 1.09
Time after treatment 30 h
  PER2::LUC luminescence: 1.14

## CC(=O)NN(Cc1ccc(N)cc1)c1ncnc2c1ncn2[C@@H]1O[C@H](CO)[C@@H](O)[C@H]1O
Time after treatment 24 h
  PER2::LUC luminescence: 1.03
Time after treatment 30 h
  PER2::LUC luminescence: 0.913

## CCCCC(CC)COC(=O)c1ccccc1O (stereo unspecified)
Time after treatment 24 h
  PER2::LUC luminescence: 1.07
Time after treatment 30 h
  PER2::LUC luminescence: 1.63

## O=C1/C(=C/c2cccs2)CC/C1=C\c1cccs1
Time after treatment 24 h
  PER2::LUC luminescence: 1.07
Time after treatment 30 h
  PER2::LUC luminescence: 1.01

## Cc1noc(-c2ccc(-c3ccc(CC(=O)O)cc3)cc2)c1NC(=O)OC(C)c1ccccc1Cl (stereo unspecified)
Time after treatment 24 h
  PER2::LUC luminescence: 1.1
Time after treatment 30 h
  PER2::LUC luminescence: 1.12

## O=C(Oc1ccccc1C(=O)O)c1ccccc1O
Time after treatment 24 h
  PER2::LUC luminescence: 1.15 and 0.613
Time after treatment 30 h
  PER2::LUC luminescence: 1.16 and 0.995

## CC(C)CCNC(=O)c1ccc2c(c1)nc(Nc1n[nH]c3ccc(-c4ccccc4OC(F)(F)F)cc13)n2C1CCC(O)CC1 (stereo unspecified)
Time after treatment 24 h
  PER2::LUC luminescence: 0.526
Time after treatment 30 h
  PER2::LUC luminescence: 0.553

## COc1ccc(-c2nc3cc(F)ccc3s2)cc1OC
Time after treatment 24 h
  PER2::LUC luminescence: 1.5
Time after treatment 30 h
  PER2::LUC luminescence: 1.52

## NC1(C(=O)O)CCc2cc(P(=O)(O)O)ccc21 (racemic)
Time after treatment 24 h
  PER2::LUC luminescence: 1.03
Time after treatment 30 h
  PER2::LUC luminescence: 1.01

## O=C1/C(=C/c2cccs2)CCC/C1=C\c1cccs1
Time after treatment 24 h
  PER2::LUC luminescence: 1.5
Time after treatment 30 h
  PER2::LUC luminescence: 1.67

## CC(C)Cc1ccc(C(C)C(=O)O)cc1 (racemic)
Time after treatment 24 h
  PER2::LUC luminescence: 1.12
Time after treatment 30 h
  PER2::LUC luminescence: 0.938

## O=C(NCc1cccc(O)c1)c1cc2cc(F)ccc2[nH]1
Time after treatment 24 h
  PER2::LUC luminescence: 0.948
Time after treatment 30 h
  PER2::LUC luminescence: 0.986

## Nc1ccc(C(=O)Oc2ccccc2)c(O)c1
Time after treatment 24 h
  PER2::LUC luminescence: 0.958
Time after treatment 30 h
  PER2::LUC luminescence: 1.54

## CC(C(=O)O)c1ccc(CC2CCCC2=O)cc1 (stereo unspecified)
Time after treatment 24 h
  PER2::LUC luminescence: 0.779 and 1.02
Time after treatment 30 h
  PER2::LUC luminescence: 1.36 and 1.08

## CN1CCCN=C1/C=C/c1cccs1
Time after treatment 24 h
  PER2::LUC luminescence: 1.2 and 1.03
Time after treatment 30 h
  PER2::LUC luminescence: 0.92 and 1.16

## COc1ccc(CNc2nc(NCc3ccc(OC)cc3)c3ncn(C(C)C)c3n2)cc1
Time after treatment 24 h
  PER2::LUC luminescence: 0.991
Time after treatment 30 h
  PER2::LUC luminescence: 1.22

## Cc1nc(C(=O)N2CCC[C@H]2Cc2nnc(-c3ccccc3)o2)c(-c2ccccc2F)s1
Time after treatment 24 h
  PER2::LUC luminescence: 1.06
Time after treatment 30 h
  PER2::LUC luminescence: 0.881

## CC(=O)Nc1ccc(OC(=O)c2ccccc2O)cc1
Time after treatment 24 h
  PER2::LUC luminescence: 0.934
Time after treatment 30 h
  PER2::LUC luminescence: 1.02

## COc1ccc(CCN2CN=C(SCc3ccc(Cl)cc3)NC2)cc1OC
Time after treatment 24 h
  PER2::LUC luminescence: 0.912
Time after treatment 30 h
  PER2::LUC luminescence: 0.83

## COc1ccccc1O
Time after treatment 24 h
  PER2::LUC luminescence: 0.97
Time after treatment 30 h
  PER2::LUC luminescence: 0.878

## C/C=C/C(=O)N1C(=O)OC[C@@H]1Cc1ccccc1
Time after treatment 24 h
  PER2::LUC luminescence: 0.864
Time after treatment 30 h
  PER2::LUC luminescence: 0.846

## COc1cc(-c2nc3ccccc3s2)ccc1O
Time after treatment 24 h
  PER2::LUC luminescence: 1.37
Time after treatment 30 h
  PER2::LUC luminescence: 1.5

## CC(C)c1onc(-c2c(Cl)cccc2Cl)c1COc1ccc(/C=C/c2cccc(C(=O)O)c2)c(Cl)c1
Time after treatment 24 h
  PER2::LUC luminescence: 1.86
Time after treatment 30 h
  PER2::LUC luminescence: 2.03

## CCCCC(CC)COC(=O)C(C#N)=C(c1ccccc1)c1ccccc1 (stereo unspecified)
Time after treatment 24 h
  PER2::LUC luminescence: 1.01 and 1.15
Time after treatment 30 h
  PER2::LUC luminescence: 1.08 and 1.14

## COc1cc(-c2ccc(=O)[nH]n2)ccc1OC(F)F
Time after treatment 24 h
  PER2::LUC luminescence: 0.97
Time after treatment 30 h
  PER2::LUC luminescence: 0.924
